Records with an inconclusive call do not appear. Where a call stands in place of a potency, no number is given. Where a structure was tested more than once in an assay, its records may differ in their call. Calls of active or inactive are those of the source. Unless noted, calls follow the shape of the dose curve; as a rule, active = well fitted curve in the direction sought with a large enough effect in the repeat runs; inconclusive = weak or mixed curves; inactive = no such curve, though single readings can be large; an effect the other way counts as inactive or inconclusive.
Columns and labels:
[1] = qHTS assay to identify small molecule agonists of the peroxisome proliferator-activated receptor delta (PPARd) signaling pathway - cell viability counter screen (AID 743211); also: nearly all actives have a fitted effect of over 55% in size
Procedure, shortened: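 Following 5 h plating at 37 C and 5% CO2, PPARd UAS-bla HEK293H cells took up test compounds for 17 h. Viability was quantified by luminescence 30 min after CellTiter-Glo addition at room temperature.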

[2] = qHTS assay to identify small molecule agonists of the farnesoid-X-receptor (FXR) signaling pathway - cell viability counter screen (AID 743218); also: nearly all actives have a fitted effect of over 45% in size
Procedure, shortened: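 FXR-UAS-bla HEK 293T cells, plated 5 h at 37 C, were exposed to compounds for 16 h at 37 C. CellTiter-Glo was then added to the same wells as the bla readout; luminescence read after 30 min at room temperature.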

[3] = qHTS assay to identify small molecule antagonists of the farnesoid-X-receptor (FXR) signaling pathway - cell viability counter screen (AID 743221; active = well fitted cell-killing curve with a large enough effect in the repeat runs, not every such curve was filed as active; also: nearly all actives have a fitted effect of over 50% in size)
Procedure, shortened: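 Compound effects on cell number were measured as CellTiter-Glo luminescence in HEK 293T cells expressing FXR-UAS-bla, after 16 h at 37 C with 50 uM CDCA (final).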

[4] = biological target: Vitamin D3 receptor (Homo sapiens) (UniProt P11473); assay: qHTS assay to identify small molecule agonists of the vitamin D receptor (VDR) signaling pathway (AID 743222; calls by dose curve)
Chain of Vitamin D3 receptor (Homo sapiens) (P11473 whole entry, looked up): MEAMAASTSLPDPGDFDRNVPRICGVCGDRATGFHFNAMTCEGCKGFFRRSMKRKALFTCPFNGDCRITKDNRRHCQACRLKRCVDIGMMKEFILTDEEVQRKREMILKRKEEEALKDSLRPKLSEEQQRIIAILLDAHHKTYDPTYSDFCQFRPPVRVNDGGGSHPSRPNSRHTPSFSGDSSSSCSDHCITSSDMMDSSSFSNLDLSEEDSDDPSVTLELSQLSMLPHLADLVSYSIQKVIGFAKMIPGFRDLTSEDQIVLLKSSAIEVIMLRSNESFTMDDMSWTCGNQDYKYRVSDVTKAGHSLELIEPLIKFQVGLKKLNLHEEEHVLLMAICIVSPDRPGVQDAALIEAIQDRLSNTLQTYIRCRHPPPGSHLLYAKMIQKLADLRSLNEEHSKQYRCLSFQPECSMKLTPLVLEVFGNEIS
Procedure, shortened: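 VDR-bla cells were plated 4 h at 37C/5% CO2, then exposed to compounds in DMSO for 16 h. After LiveBLAzer B/G FRET substrate addition and 2 h at room temperature, beta-lactamase reporter fluorescence was read.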

[5] = biological target: Vitamin D3 receptor (Homo sapiens) (UniProt P11473); assay: qHTS assay to identify small molecule antagonists of the vitamin D receptor (VDR) signaling pathway (AID 743223; active = well fitted inhibition curve with a large enough effect in the signal ratio in the repeat runs, not every such curve was filed as active; the % refers to the signal ratio)
Procedure, shortened: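 Beta-lactamase activity in VDR-bla cells is measured by FRET substrate fluorescence (2 h, room temperature) after cells spend 16 h at 37C with test compound and 3 nM final 1alpha,25-dihydroxyvitamin D3.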

[6] = qHTS assay to identify small molecule agonists of the vitamin D receptor (VDR) signaling pathway - cell viability counter screen (AID 743224); also: series mostly up to about 63 µM; nearly all actives have a fitted effect of over 50% in size
Procedure, shortened: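 VDR-bla cells were preincubated 4 h at 37C/5% CO2, then exposed to compounds for 16 h. After the 2 h room-temperature bla FRET read, CellTiter-Glo was added to the same wells and luminescence read after 30 min.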

[7] = qHTS assay to identify small molecule antagonists of the vitamin D receptor (VDR) signaling pathway - cell viability counter screen (AID 743225); also: nearly all actives have a fitted effect of over 50% in size
Procedure, shortened: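 In this counter screen, VDR-bla HEK 293T cells receive test compound plus 3 nM final calcitriol for 16 h at 37C. Room-temperature steps of 2 h with the beta-lactamase substrate, then 30 min with CellTiter-Glo, precede the luminescence read.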

[8] = qHTS assay to identify small molecule agonists of the NFkB signaling pathway (AID 1159509; active = well fitted curve in the direction sought with a large enough effect in the signal ratio in the repeat runs, not every such curve was filed as active; the % refers to the signal ratio; also: series mostly up to about 61 µM)
Procedure, shortened: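 NFkB-bla ME-180 cells carry a beta-lactamase reporter under an NF-kB response element. They were plated overnight, then exposed to compounds for 5 h at 37 C. Read-out is LiveBLAzer FRET after 1.5 hr at room temperature (405 nm excitation; 460/530 nm emission).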

[9] = qHTS assay to identify small molecule agonists of the NFkB signaling pathway - cell viability counter screen (AID 1159515; calls by dose curve; also: series mostly up to about 61 µM; nearly all actives have a fitted effect of over 55% in size)
Procedure, shortened: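 NFkB-bla ME-180 cells, 2,000/well, were plated overnight at 37 C, 5% CO2, then exposed to compounds in DMSO for 5 hr. After the bla FRET read, CellTiter-Glo was added to the same wells; luminescence was read after 30 min at room temperature.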

[10] = qHTS assay to identify small molecule agonists of the endoplasmic reticulum stress response signaling pathway (AID 1159516; active = well fitted activation curve with a large enough effect in the signal ratio in the repeat runs, not every such curve was filed as active; the % refers to the signal ratio)
Procedure, shortened: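 CellSensor ESRE-bla HeLa cells, carrying a beta-lactamase reporter driven by the ER stress response element, were plated overnight and exposed to compounds for 5 hr at 37 C. Reporter activity was read as FRET substrate fluorescence after 2 hr at room temperature.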

[11] = qHTS assay to identify small molecule agonists of the endoplasmic reticulum stress response signaling pathway - cell viability counter screen (AID 1159517; calls by dose curve; also: series mostly up to about 61 µM; nearly all actives have a fitted effect of over 50% in size)
Procedure, shortened: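 CellTiter-Glo was added to wells already read for beta-lactamase FRET, and luminescence was recorded 30 min later. Cells: ESRE-bla HeLa, 1,500 per well, compound exposure 5 hr at 37 C.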

[12] = qHTS assay to identify small molecule antagonists of the retinoid-related orphan receptor gamma (ROR-gamma) signaling pathway - cell viability counter screen (AID 1159520); also: nearly all actives have a fitted effect of over 50% in size
Procedure, shortened: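 Tet-on ROR gamma CHO cells (1,000/well) were plated 4 hr, given compounds in DMSO for 2 hr at 37 C, then induced with 1 uM final doxycycline for 16 hr. Viability was read as ATP by CellTiter-Glo luminescence after 30 min.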

[13] = biological target: Nuclear receptor ROR-gamma (Homo sapiens) (UniProt P51449); assay: qHTS assay to identify small molecule antagonists of the retinoid-related orphan receptor gamma (ROR-gamma) signaling pathway (AID 1159521; also: nearly all actives have a fitted effect of over 50% in size; also: potency is read from the fitted curve at half-maximal effect)
Procedure, shortened: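 Screening format: cell-based luciferase reporter in CHO cells with doxycycline-inducible RORγ. Compound pre-exposure lasts 2 h, doxycycline is 1 uM final, induction runs 16 h at 37 C, and ONE-Glo luminescence is read.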

[14] = qHTS assay to identify small molecule agonists of the AP-1 signaling pathway - cell viability counter screen (AID 1159525; calls by dose curve; also: nearly all actives have a fitted effect of over 55% in size)
Procedure, shortened: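 ME-180 AP-1-bla, 2500 cells/well, Opti-MEM + 0.5% dialyzed FBS; overnight 37 °C; cpd 15-pt titration, 5 h 37 °C; CellTiter-Glo 30 min RT; luminescence read; normalised to TOAB and DMSO controls.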

[15] = qHTS assay to identify small molecule agonists of the AP-1 signaling pathway (AID 1159526; calls by dose curve)
[16] = biological target: Peroxisome proliferator-activated receptor delta (Homo sapiens) (UniProt Q03181); assay: qHTS assay to identify small molecule agonists of the peroxisome proliferator-activated receptor delta (PPARd) signaling pathway (AID 743212; calls by dose curve)
Chain of Peroxisome proliferator-activated receptor delta (Homo sapiens) (Q03181 whole entry, looked up): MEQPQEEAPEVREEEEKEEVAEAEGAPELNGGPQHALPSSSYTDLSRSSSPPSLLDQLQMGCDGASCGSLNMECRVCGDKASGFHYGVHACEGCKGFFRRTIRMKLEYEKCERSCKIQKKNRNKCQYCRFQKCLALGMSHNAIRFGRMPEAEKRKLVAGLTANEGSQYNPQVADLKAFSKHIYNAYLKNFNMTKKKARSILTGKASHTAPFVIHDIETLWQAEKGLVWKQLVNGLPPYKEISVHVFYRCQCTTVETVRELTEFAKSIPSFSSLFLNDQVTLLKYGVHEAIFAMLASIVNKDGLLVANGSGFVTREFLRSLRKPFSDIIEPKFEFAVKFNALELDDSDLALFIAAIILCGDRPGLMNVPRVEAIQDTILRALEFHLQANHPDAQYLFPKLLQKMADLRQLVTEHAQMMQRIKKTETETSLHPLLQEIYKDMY
Procedure, shortened: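 A PPARd-bla HEK293H line with beta-lactamase under an Upstream Activator Sequence is treated with compounds at 37 C. Substrate loading for 2 h at room temperature precedes the fluorescence measurement.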

[17] = biological target: Peroxisome proliferator-activated receptor delta (Homo sapiens) (UniProt Q03181); assay: qHTS assay to identify small molecule antagonists of the peroxisome proliferator-activated receptor delta (PPARd) signaling pathway (AID 743215; active = well fitted inhibition curve with a large enough effect in the signal ratio in the repeat runs, not every such curve was filed as active; the % refers to the signal ratio;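 also: cells stimulated with agonist L165041 at 300 nM final during compound exposure; series mostly up to about 62 µM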)
Procedure, shortened: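 PPARd UAS-bla HEK293H cells were pre-incubated 5 h at 37 C, then given test compounds in DMSO plus agonist L165041 (300 nM final). After 17 h at 37 C, beta-lactamase FRET substrate was added; fluorescence read after 2 h at room temperature.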

[18] = qHTS assay to identify small molecule antagonists of the peroxisome proliferator-activated receptor delta (PPARd) signaling pathway - cell viability counter screen (AID 743213); also: nearly all actives have a fitted effect of over 50% in size
Procedure, shortened: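 Luminescence from CellTiter-Glo, added after the bla read and incubated 30 min at room temperature, gives viability of HEK293H PPARd-bla cells exposed to compounds for 17 h at 37 C with 300 nM L165041.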

[19] = biological target: Bile acid receptor (Homo sapiens) (UniProt Q96RI1); assay: qHTS assay to identify small molecule antagonists of the farnesoid-X-receptor (FXR) signaling pathway (AID 743217; active = well fitted inhibition curve with a large enough effect in the signal ratio in the repeat runs, not every such curve was filed as active; the % refers to the signal ratio)
Chain of Bile acid receptor (Homo sapiens) (Q96RI1 whole entry, looked up): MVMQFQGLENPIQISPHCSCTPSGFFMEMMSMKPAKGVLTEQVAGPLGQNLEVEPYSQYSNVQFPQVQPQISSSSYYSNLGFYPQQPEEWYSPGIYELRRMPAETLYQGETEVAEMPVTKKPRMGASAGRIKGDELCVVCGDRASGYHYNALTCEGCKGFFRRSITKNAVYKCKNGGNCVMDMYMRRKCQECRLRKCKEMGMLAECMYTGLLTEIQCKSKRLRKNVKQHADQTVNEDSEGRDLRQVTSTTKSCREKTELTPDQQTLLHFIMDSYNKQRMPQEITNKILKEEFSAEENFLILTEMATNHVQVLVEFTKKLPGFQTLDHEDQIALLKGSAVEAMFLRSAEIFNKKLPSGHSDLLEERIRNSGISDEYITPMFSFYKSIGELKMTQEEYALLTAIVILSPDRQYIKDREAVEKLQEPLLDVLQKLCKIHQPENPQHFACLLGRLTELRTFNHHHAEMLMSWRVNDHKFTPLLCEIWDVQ
Procedure, shortened: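 FXR-UAS-bla HEK 293T cells pre-incubated 5 h at 37 °C, then exposed to compounds with chenodeoxycholic acid (50 uM final) for 16 h at 37 °C. Beta-lactamase reporter read by LiveBLAzer B/G FRET substrate fluorescence after 2 h at room temperature.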

[20] = biological target: Bile acid receptor (Homo sapiens) (UniProt Q96RI1); assay: qHTS assay to identify small molecule agonists of the farnesoid-X-receptor (FXR) signaling pathway (AID 743220; active = well fitted activation curve with a large enough effect in the signal ratio in the repeat runs, not every such curve was filed as active; the % refers to the signal ratio)
Procedure, shortened: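 Beta-lactamase reporter under UAS control in GeneBLAzer FXR HEK 293T cells (5000/well) measured with LiveBLAzer FRET substrate after 2 h at room temperature. Compound exposure lasted 16 h at 37C.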

Row | SMILES | Potency [1] | Potency [2] | Potency [3] | outcome [4] | outcome [5] | Potency [6] | outcome [7] | outcome [8] | outcome [9] | outcome [10] | outcome [11] | outcome [12] | Potency [13] | outcome [14] | Potency [15] | outcome [16] | outcome [17] | outcome [18] | outcome [19] | outcome [20]
1 | C=CC#N | inactive | inactive | inactive | inactive | inactive | inactive | inactive | inactive | inactive | inactive | inactive | inactive | inactive | inactive | inactive |  |  |  |  | 
2 | OC[C@@H](O)[C@H]1O[C@@H]2O[C@H](C(Cl)(Cl)Cl)O[C@@H]2[C@H]1O | inactive | inactive | inactive |  |  | inactive | inactive | inactive | inactive | inactive | inactive | inactive | inactive | inactive | inactive | inactive | inactive |  |  | 
3 | O=C(O)COc1ccccc1 | inactive | inactive | inactive | inactive | inactive | inactive | inactive | inactive | inactive | inactive | inactive | inactive |  | inactive | inactive | inactive | inactive | inactive |  | 
4 | O=C(O)Cc1ccccc1 | inactive | inactive | inactive | inactive | inactive | inactive | inactive | inactive | inactive | inactive | inactive | inactive | inactive | inactive | inactive |  |  |  | inactive | inactive
5 | COC(C)(C)CCCC(C)C/C=C/C(C)=C/C(=O)OC(C)C (stereo not given) | inactive | inactive | inactive |  |  | inactive | inactive | inactive | inactive | inactive | inactive | inactive | inactive | inactive | inactive |  |  | inactive |  | 
6 | NNc1ccccc1 | inactive | inactive | inactive |  |  | inactive | inactive | inactive | inactive | inactive | inactive | inactive | inactive | inactive | inactive |  |  |  |  | 
7 | CC12CC1(C)C(=O)N(c1cc(Cl)cc(Cl)c1)C2=O (stereo not given) | inactive | inactive | inactive | inactive | inactive | inactive | inactive | inactive | inactive | inactive | inactive | inactive | inactive | inactive | inactive | inactive |  |  |  | 
8 | C=C(C)C(=O)OCC(CC)CCCC (stereo not given) | inactive | inactive | inactive | inactive | inactive | inactive | inactive | inactive | inactive | inactive | inactive | inactive | 49.5 µM (active) and inactive | inactive | inactive |  |  | inactive |  | 
9 | COc1cc(-c2ccc(N)c(OC)c2)ccc1N | inactive | inactive | inactive | inactive | inactive | inactive | inactive | inactive | inactive |  | inactive | inactive | inactive | inactive | inactive | inactive | inactive | inactive |  | 
10 | O=[N+]([O-])c1ccc(Cl)cc1 | inactive | inactive | inactive | inactive | inactive | inactive | inactive | inactive | inactive | inactive | inactive | inactive | inactive | inactive | inactive |  |  | inactive |  | 
11 | CCCCCCCCCCCCCCCCCC(=O)O | inactive | inactive | inactive |  |  | inactive | inactive | inactive | inactive | inactive | inactive | inactive |  | inactive | inactive |  |  |  |  | 
12 | CNCC(O)c1ccc(O)cc1 (stereo not given) | inactive | inactive | inactive | inactive | inactive | inactive | inactive | inactive | inactive | inactive | inactive | inactive | inactive | inactive | inactive | inactive |  |  | inactive | inactive
13 | O=P1(NCCCl)OCCCN1CCCl (stereo not given) | inactive | inactive | inactive |  |  | inactive | inactive | inactive | inactive | inactive | inactive | inactive | inactive | inactive | inactive |  |  | inactive |  | 

— PubChem BioAssay (Tox21)
